# Reference: PubChem BioAssay (EPA / NIEHS)
# Results filed as inconclusive are left out. The source made the active and inactive calls. The calls were made as follows: active = hit-call score of the fitted dose curve at least 0.9, where 1 is the maximum; inconclusive = response in the unintended direction; inactive = score below 0.9.
# What was measured:
# [1] = molecular target: Voltage-dependent N-type calcium channel subunit alpha-1B (Rattus norvegicus) (UniProt Q02294); assay: NVS_IC_rCaChN: NovaScreen (NVS) Ion Channel Assay for rat Calcium Channel, Type N (CaChN) (AID 2283317)
# [2] = molecular target: rat Opioid Receptor, Non-selective Binding, Oprm1 (gene 25601) (UniProt P33535); assay: NVS_GPCR_rOpiate_NonSelective: NovaScreen (NVS) G Protein-Coupled Receptor Assay for rat Opioid Receptor, Non-selective Binding (AID 2283318)
# Sequence of rat Opioid Receptor, Non-selective Binding, Oprm1 (gene 25601) (P33535 whole entry, looked up): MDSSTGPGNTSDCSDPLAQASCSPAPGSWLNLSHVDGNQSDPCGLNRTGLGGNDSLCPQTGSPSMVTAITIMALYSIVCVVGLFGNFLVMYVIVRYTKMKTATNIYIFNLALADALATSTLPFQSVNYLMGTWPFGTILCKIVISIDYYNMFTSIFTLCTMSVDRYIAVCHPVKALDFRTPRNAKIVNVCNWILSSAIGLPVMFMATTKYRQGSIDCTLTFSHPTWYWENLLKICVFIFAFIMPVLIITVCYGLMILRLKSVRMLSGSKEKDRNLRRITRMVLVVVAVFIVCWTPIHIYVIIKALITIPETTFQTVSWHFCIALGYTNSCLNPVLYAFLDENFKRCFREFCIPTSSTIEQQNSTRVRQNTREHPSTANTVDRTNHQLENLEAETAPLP
# Procedure, shortened: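 Filter-based radioligand displacement using rat forebrain membrane preparations, measured 1.5 h post-dosing. Single-concentration duplicate screen at 25 uM, follow-up in concentration series; activity taken as signal loss relative to DMSO.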
# [3] = molecular target: rat Opioid Receptor, Non-selective Sodium (Na+) Binding, Oprm1 (gene 25601) (UniProt P33535); assay: NVS_GPCR_rOpiate_NonSelectiveNa: NovaScreen (NVS) G Protein-Coupled Receptor Assay for rat Opioid Receptor, Non-selective Sodium (Na+) Binding (AID 2283311)
# Sequence of rat Opioid Receptor, Non-selective Sodium (Na+) Binding, Oprm1 (gene 25601) (P33535 whole entry, looked up): as above
# Procedure, shortened: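 Filtration radioligand binding on rat forebrain membrane preparations, read 1.5 h after dosing. Single-concentration 25 µM primary screen in duplicate, followed by singleton concentration series to 50 µM max for actives; DMSO baseline.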
# [4] = molecular target: human Neonicotinoid receptor (NNR), CHRNA2 (gene 1135) (UniProt Q15822); assay: NVS_LGIC_hNNR_NBungSens: NovaScreen (NVS) Ligand-Gated Ion Channel Assay for human Neonicotinoid receptor (NNR) (AID 2283313)
# Sequence of human Neonicotinoid receptor (NNR), CHRNA2 (gene 1135) (Q15822 whole entry, looked up): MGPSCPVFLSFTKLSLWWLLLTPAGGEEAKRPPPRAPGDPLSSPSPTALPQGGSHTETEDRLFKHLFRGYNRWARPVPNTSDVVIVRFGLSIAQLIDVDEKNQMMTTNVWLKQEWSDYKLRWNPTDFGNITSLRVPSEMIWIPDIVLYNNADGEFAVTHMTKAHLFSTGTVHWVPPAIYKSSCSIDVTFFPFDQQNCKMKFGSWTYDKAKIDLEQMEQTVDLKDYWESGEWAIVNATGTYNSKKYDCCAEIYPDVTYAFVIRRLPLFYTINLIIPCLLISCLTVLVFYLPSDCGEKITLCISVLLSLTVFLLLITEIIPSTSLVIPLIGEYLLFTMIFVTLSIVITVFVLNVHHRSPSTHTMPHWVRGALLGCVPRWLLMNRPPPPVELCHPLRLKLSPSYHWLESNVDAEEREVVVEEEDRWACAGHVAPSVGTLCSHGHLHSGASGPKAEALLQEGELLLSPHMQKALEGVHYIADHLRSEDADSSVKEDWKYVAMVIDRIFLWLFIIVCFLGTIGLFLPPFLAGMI
# Procedure, shortened: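 Compounds first screened in duplicate at 25 uM, then actives re-tested in single-replicate dose series up to 50 uM. Binding measured as displacement of specific radioligand from neuroblastoma membrane receptors after 2 h, scintillation read on filters.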
# [5] = molecular target: rat Neonicotinoid receptor (NNR), Chrna7 (gene 25302) (UniProt Q05941); assay: NVS_LGIC_rNNR_BungSens: NovaScreen (NVS) Ligand-Gated Ion Channel Assay for rat Neonicotinoid receptor (NNR) (AID 2283315)
# Sequence of rat Neonicotinoid receptor (NNR), Chrna7 (gene 25302) (Q05941 whole entry, looked up): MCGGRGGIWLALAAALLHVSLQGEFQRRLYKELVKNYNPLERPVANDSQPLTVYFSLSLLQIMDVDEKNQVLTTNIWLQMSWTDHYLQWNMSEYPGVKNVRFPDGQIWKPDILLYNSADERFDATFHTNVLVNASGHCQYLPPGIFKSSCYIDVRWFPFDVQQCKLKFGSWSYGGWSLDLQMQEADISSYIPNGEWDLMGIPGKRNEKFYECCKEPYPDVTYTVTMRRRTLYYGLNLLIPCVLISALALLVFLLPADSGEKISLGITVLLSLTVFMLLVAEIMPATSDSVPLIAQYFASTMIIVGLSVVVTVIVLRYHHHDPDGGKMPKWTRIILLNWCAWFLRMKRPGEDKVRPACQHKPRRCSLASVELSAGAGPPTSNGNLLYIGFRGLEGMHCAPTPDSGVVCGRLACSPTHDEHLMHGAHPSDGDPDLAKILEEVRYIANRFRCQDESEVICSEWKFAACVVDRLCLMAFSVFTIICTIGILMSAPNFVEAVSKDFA
# Procedure, shortened: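 Rat cortical membrane preparation incubated 2.5 h with tritiated or iodinated radioligand and test chemical. Bound radioactivity was filtered and counted by scintillation, and displacement was analysed against DMSO.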
# [6] = molecular target: rat Somatostatin Receptor (SST), Sstr1 (gene 25033) (UniProt P28646); assay: NVS_GPCR_rSST: NovaScreen (NVS) G Protein-Coupled Receptor Assay for rat Somatostatin Receptor (SST) (AID 2283314)
# Sequence of rat Somatostatin Receptor (SST), Sstr1 (gene 25033) (P28646 whole entry, looked up): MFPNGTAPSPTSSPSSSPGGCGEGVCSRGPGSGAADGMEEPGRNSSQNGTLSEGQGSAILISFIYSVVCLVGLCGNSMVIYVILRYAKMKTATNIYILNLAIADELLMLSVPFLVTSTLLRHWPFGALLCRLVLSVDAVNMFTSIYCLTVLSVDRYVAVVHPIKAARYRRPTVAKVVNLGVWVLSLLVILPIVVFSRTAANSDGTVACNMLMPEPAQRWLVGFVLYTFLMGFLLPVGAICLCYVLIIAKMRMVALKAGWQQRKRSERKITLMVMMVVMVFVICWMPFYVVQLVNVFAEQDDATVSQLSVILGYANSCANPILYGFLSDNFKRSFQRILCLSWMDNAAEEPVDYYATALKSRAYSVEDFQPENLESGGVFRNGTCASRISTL
# Procedure, shortened: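 Single-concentration duplicate screen (25 uM), then concentration-response up to 50 uM for chemicals passing a threshold such as 30% inhibition. Membranes came from rat forebrain. Binding was measured 1 h post-dose by filter radiodetection and scintillation, relative to DMSO.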
# [7] = molecular target: rat Vasopressin 1 Receptor (V1), Avpr1a (gene 25107) (UniProt P30560); assay: NVS_GPCR_rV1: NovaScreen (NVS) G Protein-Coupled Receptor Assay for rat Vasopressin 1 Receptor (V1) (AID 2283316)
# Sequence of rat Vasopressin 1 Receptor (V1), Avpr1a (gene 25107) (P30560 whole entry, looked up): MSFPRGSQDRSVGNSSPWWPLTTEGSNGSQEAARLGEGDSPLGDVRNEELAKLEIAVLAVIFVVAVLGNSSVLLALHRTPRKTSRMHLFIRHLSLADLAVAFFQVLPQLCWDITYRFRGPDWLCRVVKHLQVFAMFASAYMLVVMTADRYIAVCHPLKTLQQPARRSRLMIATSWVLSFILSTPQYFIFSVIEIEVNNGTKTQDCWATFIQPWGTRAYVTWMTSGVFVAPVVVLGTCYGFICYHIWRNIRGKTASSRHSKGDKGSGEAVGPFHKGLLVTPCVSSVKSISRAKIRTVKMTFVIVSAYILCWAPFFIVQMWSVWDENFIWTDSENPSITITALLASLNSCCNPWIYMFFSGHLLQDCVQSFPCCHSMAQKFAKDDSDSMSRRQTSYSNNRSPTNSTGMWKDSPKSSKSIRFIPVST
# Procedure, shortened: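 Concentration-response up to 50 uM for chemicals passing a threshold such as 30% inhibition in an initial duplicate 25 uM screen. Displacement of radioligand from rat liver membranes measured after 1.5 h by filtration and scintillation.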
# [8] = molecular target: rat Neurokinin-3 Receptor (NK3), Tacr3 (gene 24808) (UniProt P16177); assay: NVS_GPCR_rNK3: NovaScreen (NVS) G Protein-Coupled Receptor Assay for rat Neurokinin-3 Receptor (NK3) (AID 2283310)
# Sequence of rat Neurokinin-3 Receptor (NK3), Tacr3 (gene 24808) (P16177 whole entry, looked up): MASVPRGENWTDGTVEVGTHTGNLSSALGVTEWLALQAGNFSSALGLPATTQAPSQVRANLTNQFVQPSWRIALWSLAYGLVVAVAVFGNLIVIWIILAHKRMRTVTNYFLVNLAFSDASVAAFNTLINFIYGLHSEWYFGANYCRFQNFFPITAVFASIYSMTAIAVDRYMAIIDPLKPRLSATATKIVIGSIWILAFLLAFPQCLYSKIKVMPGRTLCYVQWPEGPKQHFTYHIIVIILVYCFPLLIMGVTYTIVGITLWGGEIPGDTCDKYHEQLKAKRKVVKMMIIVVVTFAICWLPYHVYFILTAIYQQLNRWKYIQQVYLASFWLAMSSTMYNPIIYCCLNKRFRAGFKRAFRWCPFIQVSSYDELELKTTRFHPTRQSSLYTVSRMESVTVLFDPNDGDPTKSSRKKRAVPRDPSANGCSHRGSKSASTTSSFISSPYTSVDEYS
# Procedure, shortened: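 Filter-based radioligand displacement on rat cortex membrane preparations, read by scintillation 2 h post-dose. Chemicals first tested in duplicate at 25 uM; actives followed up in concentration series with a 50 uM maximum.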
# [9] = molecular target: rat Glutamate Metabotropic Receptor 5 (MGluR5), Grm5 (gene 24418) (UniProt P31424); assay: NVS_GPCR_rmMGluR5: NovaScreen (NVS) G Protein-Coupled Receptor Assay for rat Glutamate Metabotropic Receptor 5 (MGluR5) (AID 2283307)
# Sequence of rat Glutamate Metabotropic Receptor 5 (MGluR5), Grm5 (gene 24418) (P31424 whole entry, looked up): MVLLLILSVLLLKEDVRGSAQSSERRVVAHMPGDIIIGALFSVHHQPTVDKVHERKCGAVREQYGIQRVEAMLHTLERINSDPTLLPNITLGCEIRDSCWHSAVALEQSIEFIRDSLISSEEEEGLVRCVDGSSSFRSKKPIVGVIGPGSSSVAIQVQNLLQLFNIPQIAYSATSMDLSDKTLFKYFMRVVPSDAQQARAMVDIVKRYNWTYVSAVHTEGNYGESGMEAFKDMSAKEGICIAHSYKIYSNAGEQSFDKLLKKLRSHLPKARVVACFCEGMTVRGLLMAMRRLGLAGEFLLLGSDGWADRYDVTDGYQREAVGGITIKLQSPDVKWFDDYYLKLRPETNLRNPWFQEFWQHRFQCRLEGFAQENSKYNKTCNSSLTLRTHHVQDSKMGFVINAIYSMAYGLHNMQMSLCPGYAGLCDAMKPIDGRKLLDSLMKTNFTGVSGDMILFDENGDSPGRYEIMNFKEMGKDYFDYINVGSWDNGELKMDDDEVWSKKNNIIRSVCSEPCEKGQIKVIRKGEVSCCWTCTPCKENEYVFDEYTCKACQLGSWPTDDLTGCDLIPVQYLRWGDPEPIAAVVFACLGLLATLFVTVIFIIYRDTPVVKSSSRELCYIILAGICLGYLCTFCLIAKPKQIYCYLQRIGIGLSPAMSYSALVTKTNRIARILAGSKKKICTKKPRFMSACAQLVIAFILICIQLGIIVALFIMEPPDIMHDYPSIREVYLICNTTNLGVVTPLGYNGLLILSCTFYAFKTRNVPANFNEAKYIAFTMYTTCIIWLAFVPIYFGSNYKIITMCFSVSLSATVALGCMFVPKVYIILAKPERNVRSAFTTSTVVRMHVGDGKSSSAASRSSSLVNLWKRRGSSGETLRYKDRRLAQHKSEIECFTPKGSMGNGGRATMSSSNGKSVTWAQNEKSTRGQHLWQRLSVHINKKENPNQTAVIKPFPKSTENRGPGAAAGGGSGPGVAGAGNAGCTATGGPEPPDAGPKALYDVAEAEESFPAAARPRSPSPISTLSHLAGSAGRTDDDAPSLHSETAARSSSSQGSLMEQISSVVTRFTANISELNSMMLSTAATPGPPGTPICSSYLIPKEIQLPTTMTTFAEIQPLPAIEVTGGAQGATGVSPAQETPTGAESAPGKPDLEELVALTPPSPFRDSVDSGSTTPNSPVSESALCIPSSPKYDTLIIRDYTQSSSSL
# Procedure, shortened: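 Compounds first screened in duplicate at 25 uM, then in concentration series up to 50 uM if over threshold. Radioligand displacement on rat whole-brain membranes, filtration and scintillation counting after 1.5 h; binding loss relative to DMSO.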
compound,measurement,setting,value
CCOc1cccc(C2(N3CCN(c4ccccc4)CC3)CCC(C)CC2)c1 (stereo unspecified),outcome,[1],inactive
CCCCC(CC)COC(=O)c1ccc(C(=O)OCC(CC)CCCC)c(C(=O)OCC(CC)CCCC)c1 (stereo unspecified),outcome,[2],inactive
CCOC(=O)[C@]1(c2ccccc2)Oc2ccccc2[C@@H]1N,AC50,[3],21.3 µM (active)
same,outcome,[4],inactive
same,AC50,[5],25 µM (active)
same,AC50,[2],7.52 µM (active)
CS(=O)(=O)NC(=O)c1cc(Oc2ccc(C(F)(F)F)cc2Cl)ccc1[N+](=O)[O-],AC50,[6],1.38 µM (active)
same,outcome,[1],inactive
C1=Cc2cccc3cccc1c23,AC50,[7],1.11 µM (active)
N#CC(Br)Br,outcome,[8],inactive
CCN(CC)CCO,outcome,[9],inactive
